Data on five compounds can be found in PubChem BioAssay.

Active and inactive are the calls of the source.

A short description of assay [1]: small molecules captured by biotinylated probe aFSTL3 – biochemical, small-molecule microarray, fluorescence 635/667, stem cell growth factor project, primary screen (AID 1064).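 Note: measures binding of the biotinylated anti-FSTL3 antibody to printed compounds.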 The settings on record: higher = more signal.
The nature of assay [2]: binders from COS7 lysate, DM2A8 probe, primary screen, torsin A project, cell lysate, small-molecule microarray, fluorescence 635/667 (AID 1065). The settings on record: higher = more signal, COS7 lysate expressing mutant human TOR1A.
Assay [3] can be described thus: small molecules captured by biotinylated probe aFGF2 – biochemical, small-molecule microarray, fluorescence 635/667, stem cell growth factor project, primary screen (AID 1067).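 Note: measures binding of biotinylated aFGF2 protein to printed compounds on slides; z-score merges feature fluorescence and signal-to-noise across triplicate slides.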 The settings on record: higher = more signal.
A short description of assay [4]: small molecules captured by biotinylated probe aFGF10 – biochemical, small-molecule microarray, fluorescence 635/667, stem cell growth factor project, primary screen (AID 1071).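 Note: score merges 667 nm spot intensity and signal to noise from triplicate slides.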 The settings on record: higher = more signal.
Assay [5] concerns the target Neurogenic locus notch homolog protein 2 (Homo sapiens) (UniProt Q04721). The experiment in a line: small molecules binding Notch2 protein – biochemical, small-molecule microarray, 635 nm fluorescence, stem cell growth factors, primary screen (AID 1073). The settings on record: higher = more signal.
Assay [6] deals with Pro-neuregulin-1, membrane-bound isoform (Homo sapiens) (UniProt Q02297). The assay can be described thus: small molecules binding neuregulin-1 protein – biochemical, small-molecule microarray, fluorescence 635/667, psychiatric disease protein project, primary screen (AID 1075).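 Note: score combines 667 nm spot fluorescence with signal to noise.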 The settings on record: NRG1 binding, 635 nm fluorescence, higher = more signal.
The test system of assay [7] is Neuregulin-1 EGF-like domain. The experiment in a line: small molecules binding NRG1 EGF domain – biochemical, small-molecule microarray, 635 nm fluorescence, primary screen (AID 1081).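 Note: binding of the protein to compounds printed on small-molecule microarray slides.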 The settings on record: higher = more signal.
Assay [8] in a line: FRG1 expression reporter modulators in myotubes – cell-based, C2C12 myotubes, firefly/Renilla luciferase, luminescence, FRG1 inhibition for FSHD, primary screen (AID 1084). The settings on record: FRG1 promoter luciferase, higher = more signal, called active from +8 up or from −8 down.
Assay [9] is described as follows: small molecules captured by biotinylated probe aFST – biochemical, small-molecule microarray, fluorescence 635/667, stem cell growth factor project, primary screen (AID 1086).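 Note: score merges 667 nm fluorescence with signal-to-noise of each printed compound spot.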 The settings on record: higher = more signal.
The nature of assay [10]: binders of probe aHhip on microarray, primary screen, stem cell growth factor project, biochemical, small-molecule microarray, fluorescence 635/667 (AID 1087).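 Note: score merges spot fluorescence at 667nm with spot signal to noise ratio.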 The settings on record: higher = more signal.
Assay [11] deals with PRMT1 (protein arginine N-methyltransferase 1). The experiment in a line: small molecules binding arginine methyltransferase PRMT1 – biochemical, small-molecule microarray, 635 nm fluorescence, primary screen (AID 1088).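 Note: binding of Prmt1 protein to compounds spotted on small-molecule microarray slides.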 The settings on record: higher = more signal.
A short description of assay [12]: growth effects on S. cerevisiae YJM789 – YJM789 clinical isolate, OD600, 24 h, basal, primary screen (AID 1089).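 Note: growth of clinical yeast isolate S. cerevisiae YJM 789 seeded 1000 cells per well; test concentration not given here.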 The settings on record: higher = more signal, called active from +8 up or from −8 down.
The nature of assay [13]: S. pombe growth modifiers, basal conditions – strain 972, OD600, 24 h, no modulator, primary screen (AID 1090).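 Note: basal condition with compound alone and no growth modifier present; test concentration not given here.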 The settings on record: S. pombe 972 growth, higher = more signal, called active from +8 up or from −8 down.
Assay [14] is described as follows: budding yeast growth modifiers under rapamycin – strain BY4716, OD600, 96 h, primary screen (AID 1091). Note: test concentration not given here. The settings on record: S. cerevisiae BY4716 + rapamycin, higher = more signal, called active from +8 up or from −8 down.
The target of assay [15] is Torsin-1A-interacting protein 2 (Homo sapiens) (UniProt Q8NFQ8). The experiment in a line: small molecules binding lysate-expressed LULL1 – cell lysate, human LULL1 lysate, 635/667 nm fluorescence, primary screen (AID 1092).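 Note: probe is lysate of COS7 cells overexpressing human LULL1; score merges per-feature 667 nm fluorescence with signal-to-noise.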 The settings on record: small-molecule microarray, hLULL1 lysate binding, 635 nm fluorescence; higher = more signal.
Assay [16] can be described thus: optical density change of DRC41 E. coli – strain DRC41, OD650, 24 h, E. coli filamentation project, primary screen (AID 1093).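 Note: MC1000 strain lacking acrAB efflux and sulA so SOS filamentation is blocked; test concentration not given here.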 The settings on record: E. coli DRC41 growth, higher = more signal, called active from +8 up or from −8 down.
Assay [17] in a line: probe aLefty2 binding to arrayed compounds – biochemical, biotinylated probe, 635/667 nm fluorescence, primary screen (AID 1094).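 Note: score merges spot fluorescence near 667 nm with spot signal-to-noise ratio.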 The settings on record: small-molecule microarray, higher = more signal.
In assay [18] the test system is Noggin (protein binding on small-molecule microarray). The experiment in a line: small molecules binding Noggin protein – biochemical, 635/667 nm fluorescence, primary screen (AID 1095).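 Note: score merges 667 nm feature fluorescence with signal to noise over triplicate slides.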 The settings on record: 635 nm fluorescence, higher = more signal.
For assay [19], the target named is Neurogenic locus notch homolog protein 3 (Homo sapiens) (UniProt Q9UM47). The experiment in a line: small molecules binding NOTCH3 protein – biochemical, 635/667 nm fluorescence, primary screen (AID 1096). The settings on record: small-molecule microarray, 635 nm fluorescence, higher = more signal.
Assay [20] can be described thus: probe aEGFR binding to arrayed compounds – biochemical, biotinylated probe, 635/667 nm fluorescence, primary screen (AID 1097).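 Note: probe is a biotinylated anti-EGFR antibody binding compounds printed on slides; score combines fluorescence near 667 nm and signal to noise of each spot.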 The settings on record: small-molecule microarray, higher = more signal.

Pro-neuregulin-1, membrane-bound isoform (Homo sapiens), sequence (Q02297 whole entry, looked up, the tested form may be a part, canonical isoform): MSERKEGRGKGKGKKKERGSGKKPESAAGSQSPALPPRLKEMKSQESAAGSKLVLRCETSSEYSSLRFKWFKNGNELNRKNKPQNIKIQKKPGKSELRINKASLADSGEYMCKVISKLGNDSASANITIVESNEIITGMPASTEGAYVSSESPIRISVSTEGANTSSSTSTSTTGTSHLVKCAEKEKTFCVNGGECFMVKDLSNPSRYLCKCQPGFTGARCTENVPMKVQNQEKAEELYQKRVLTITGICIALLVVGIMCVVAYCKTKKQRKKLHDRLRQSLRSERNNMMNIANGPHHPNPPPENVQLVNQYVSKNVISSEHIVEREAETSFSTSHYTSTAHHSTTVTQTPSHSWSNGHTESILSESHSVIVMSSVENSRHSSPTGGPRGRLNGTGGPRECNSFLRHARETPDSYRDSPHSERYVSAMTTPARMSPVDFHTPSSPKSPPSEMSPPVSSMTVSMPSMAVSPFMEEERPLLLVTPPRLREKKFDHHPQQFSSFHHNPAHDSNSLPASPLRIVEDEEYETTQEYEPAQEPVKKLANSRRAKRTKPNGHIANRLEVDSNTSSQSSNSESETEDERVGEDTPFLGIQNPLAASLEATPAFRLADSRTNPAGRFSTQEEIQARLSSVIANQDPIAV
Neurogenic locus notch homolog protein 2 (Homo sapiens), sequence (Q04721 whole entry, looked up, canonical isoform): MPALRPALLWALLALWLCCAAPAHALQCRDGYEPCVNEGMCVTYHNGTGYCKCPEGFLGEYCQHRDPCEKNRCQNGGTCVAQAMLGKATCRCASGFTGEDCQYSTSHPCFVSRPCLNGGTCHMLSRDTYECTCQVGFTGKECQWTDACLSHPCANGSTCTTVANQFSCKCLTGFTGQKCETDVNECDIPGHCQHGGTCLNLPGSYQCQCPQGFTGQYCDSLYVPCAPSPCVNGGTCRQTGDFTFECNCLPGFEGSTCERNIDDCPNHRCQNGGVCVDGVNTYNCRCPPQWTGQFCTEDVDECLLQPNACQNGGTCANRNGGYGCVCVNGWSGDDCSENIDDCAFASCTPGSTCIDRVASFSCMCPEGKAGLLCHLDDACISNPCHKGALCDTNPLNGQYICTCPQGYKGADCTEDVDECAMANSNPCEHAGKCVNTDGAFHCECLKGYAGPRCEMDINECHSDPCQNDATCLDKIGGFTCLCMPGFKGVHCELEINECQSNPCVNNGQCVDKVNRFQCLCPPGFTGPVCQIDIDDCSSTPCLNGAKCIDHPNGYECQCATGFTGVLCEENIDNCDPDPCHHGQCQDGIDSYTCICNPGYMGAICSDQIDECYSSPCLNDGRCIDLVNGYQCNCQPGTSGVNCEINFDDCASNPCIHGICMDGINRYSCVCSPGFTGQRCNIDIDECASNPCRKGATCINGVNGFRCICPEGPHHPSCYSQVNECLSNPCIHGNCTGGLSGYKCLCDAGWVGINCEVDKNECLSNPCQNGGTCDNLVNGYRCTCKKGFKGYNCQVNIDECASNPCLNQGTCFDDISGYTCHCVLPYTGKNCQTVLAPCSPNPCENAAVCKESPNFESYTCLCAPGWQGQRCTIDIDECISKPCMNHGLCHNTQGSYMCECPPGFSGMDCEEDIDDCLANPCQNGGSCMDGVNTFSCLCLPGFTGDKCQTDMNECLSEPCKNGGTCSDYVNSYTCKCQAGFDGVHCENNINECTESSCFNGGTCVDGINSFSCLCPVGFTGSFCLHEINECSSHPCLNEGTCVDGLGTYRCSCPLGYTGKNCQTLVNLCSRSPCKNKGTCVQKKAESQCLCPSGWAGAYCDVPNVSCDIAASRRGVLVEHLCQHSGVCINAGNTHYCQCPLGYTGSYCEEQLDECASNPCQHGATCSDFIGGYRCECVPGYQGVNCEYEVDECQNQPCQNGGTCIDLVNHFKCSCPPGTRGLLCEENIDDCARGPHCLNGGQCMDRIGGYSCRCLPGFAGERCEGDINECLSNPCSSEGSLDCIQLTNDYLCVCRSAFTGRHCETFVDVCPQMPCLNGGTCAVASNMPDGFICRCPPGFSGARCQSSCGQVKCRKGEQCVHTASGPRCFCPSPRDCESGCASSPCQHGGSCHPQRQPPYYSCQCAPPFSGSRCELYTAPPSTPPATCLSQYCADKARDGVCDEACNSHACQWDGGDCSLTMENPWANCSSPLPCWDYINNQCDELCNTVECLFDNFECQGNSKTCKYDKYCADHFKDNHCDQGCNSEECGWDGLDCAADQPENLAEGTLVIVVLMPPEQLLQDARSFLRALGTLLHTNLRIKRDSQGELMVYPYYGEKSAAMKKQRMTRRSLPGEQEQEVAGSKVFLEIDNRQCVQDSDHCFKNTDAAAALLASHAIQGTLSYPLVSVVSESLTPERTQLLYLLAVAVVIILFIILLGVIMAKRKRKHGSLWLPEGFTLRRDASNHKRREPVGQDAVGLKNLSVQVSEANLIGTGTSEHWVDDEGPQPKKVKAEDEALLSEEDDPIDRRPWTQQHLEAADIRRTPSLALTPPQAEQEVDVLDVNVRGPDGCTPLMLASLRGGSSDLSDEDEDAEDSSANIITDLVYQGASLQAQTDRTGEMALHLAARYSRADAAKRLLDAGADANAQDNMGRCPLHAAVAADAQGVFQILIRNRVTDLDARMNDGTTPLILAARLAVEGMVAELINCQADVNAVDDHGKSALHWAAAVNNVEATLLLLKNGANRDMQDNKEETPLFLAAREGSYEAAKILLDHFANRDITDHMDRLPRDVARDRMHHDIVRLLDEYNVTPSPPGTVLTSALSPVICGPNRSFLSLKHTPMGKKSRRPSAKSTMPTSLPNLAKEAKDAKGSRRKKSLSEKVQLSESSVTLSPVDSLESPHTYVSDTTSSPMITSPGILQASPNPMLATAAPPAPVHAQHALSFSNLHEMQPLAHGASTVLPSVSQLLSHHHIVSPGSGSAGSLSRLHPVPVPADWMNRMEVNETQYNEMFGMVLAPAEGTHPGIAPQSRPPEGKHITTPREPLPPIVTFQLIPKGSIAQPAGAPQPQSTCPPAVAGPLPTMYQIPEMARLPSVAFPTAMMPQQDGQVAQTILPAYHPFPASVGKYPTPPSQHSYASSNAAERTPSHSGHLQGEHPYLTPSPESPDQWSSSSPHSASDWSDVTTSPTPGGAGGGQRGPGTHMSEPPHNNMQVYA
Torsin-1A-interacting protein 2 (Homo sapiens), sequence (Q8NFQ8 whole entry, looked up): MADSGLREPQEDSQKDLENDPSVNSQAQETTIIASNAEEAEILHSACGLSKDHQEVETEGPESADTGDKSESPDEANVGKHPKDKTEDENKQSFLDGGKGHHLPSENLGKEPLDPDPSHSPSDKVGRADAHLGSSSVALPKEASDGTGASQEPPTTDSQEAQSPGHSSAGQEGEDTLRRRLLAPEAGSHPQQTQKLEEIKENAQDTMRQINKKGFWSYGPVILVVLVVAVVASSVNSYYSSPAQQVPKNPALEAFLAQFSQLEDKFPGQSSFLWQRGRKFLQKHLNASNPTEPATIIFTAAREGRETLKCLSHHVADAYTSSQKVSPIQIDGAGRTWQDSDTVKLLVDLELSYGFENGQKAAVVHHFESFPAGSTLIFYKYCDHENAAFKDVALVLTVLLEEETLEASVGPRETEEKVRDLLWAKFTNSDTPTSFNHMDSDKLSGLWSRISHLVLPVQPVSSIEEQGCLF

Take `CC(=O)NCCCC[C@@H]1NC(=O)[C@@H]2C[C@H](C(=O)O)[C@H](c3cccc(OCCO)c3)N2C1=O`: the composite z-score was -0.16 in [1]; 0.619 in [2]; -0.112 in assay [3]; 0.321 in assay [4]; 0.124 in assay [5]; 0.0677 in assay [6]. The composite z-score in assay [7] was 1.31; in [9], 0.199; in [10], -0.153; in [11], 1.55; in [15], 0.654; in assay [17], -0.0846. In addition, the results for the composite z-score in assay [18], in assay [19] and in assay [20] were 1.6, 0.58 and 0.0437, respectively. The z-score is 0.356 (inactive) in assay [8]; 1.18 (inactive) in assay [12]; -0.201 (inactive) in assay [13]; 1.46 (inactive) in assay [14]; 0.809 (inactive) in [16].
For `CCN(CC)c1ccc(N2CC=CC34O[C@@H]5C=CCOC(=O)[C@@H]5[C@H]3C(=O)N(C(C)CO)[C@@H]4C2=O)cc1` (stereo not given in full), the composite z-score is 0.652 in assay [1]; -0.893 in assay [2]; -0.171 in assay [3]; -0.784 in assay [4]; -1.58 in assay [5]; 0.392 in assay [6]. Besides, the composite z-score in assay [7] is 0.344; in assay [9], -0.278; in assay [10] it was -0.0296; in assay [11], -1.48; in assay [15], -0.151; in assay [17] it was -0.0592. Besides, the composite z-score in assay [18] is -1.39; in [19], -0.894; in [20], -0.252. Further, the z-score was 0.403 (inactive) in assay [8]; -0.185 (inactive) in [12]; -1.4 (inactive) in assay [13]; -0.8 (inactive) in [14]; 1.7 (inactive) in assay [16].
Turning to `CCCCCN1CC=CC23O[C@@H]4/C=C\CCC(C)OC(=O)C4[C@H]2C(=O)N(CCCO)[C@@H]3C1=O` (stereo not given in full), the composite z-score is 0.499 in assay [1]; 2.09 in assay [2]; -0.128 in [3]; -1.37 in assay [4]; -1.28 in assay [5]; 1.57 in [6]. Also, the composite z-score is 1.15 in assay [7]; -0.61 in assay [9]; -0.261 in assay [10]; -0.418 in assay [11]; 0.818 in assay [15]; -0.441 in [17]. The composite z-score was -1.44 in [18], -1.17 in [19] and -0.262 in assay [20]. Further, the z-score in [8] is 0.356 (inactive); in [12], -1.3 (inactive); in assay [13], -1.58 (inactive); in [14], -0.544 (inactive); in assay [16], 1.77 (inactive).
Turning to `CC1CC/C=C\[C@H]2OC34C=CCN(C(C)C)C(=O)[C@H]3N(C(CO)C(C)C)C(=O)[C@@H]4C2C(=O)O1` (stereo not given in full), the composite z-score was 1.54 in [1]; -0.267 in assay [2]; -0.0985 in assay [3]; -0.365 in [4]; -0.662 in assay [5]; -0.593 in assay [6]. Also, the composite z-score is 0.475 in assay [7]; -0.422 in [9]; -0.0994 in assay [10]; -0.825 in assay [11]; 1.55 in assay [15]; -0.0229 in assay [17]. Also, the results for the composite z-score in assay [18], in assay [19] and in assay [20] were -0.684, -0.274 and -0.154, respectively. In addition, the z-score in assay [8] was -0.416 (inactive); in assay [12], 0.959 (inactive); in [13], -1.84 (inactive); in assay [14] it was -0.631 (inactive); in assay [16] it was 2.14 (inactive).
In the case of `C[N+](C)(C)CCCC[C@@H]1NC(=O)[C@H]2C[C@@H](C(=O)NCCCCCN)[C@@H](c3cccc(OCCO)c3)N2C1=O`, the composite z-score in assay [1] is 0.89; in assay [2], 0.419; in assay [3], -0.0164; in assay [4], 0.372; in [5] it was 0.529; in assay [6], 2.07. Moreover, the composite z-score in assay [7] worked out at 0.739; in assay [9], 1.69; in assay [10] it was 0.242; in assay [11] it was 0.665; in assay [15], 2.7; in [17] it was 0.739. Further, the composite z-score was determined as 0.387 in [18], 0.526 in [19] and 0.162 in assay [20]. For the same compound, the z-score in [8] was -0.309 (inactive); in [12], -0.706 (inactive); in assay [13], -2.62 (inactive); in assay [14], -0.207 (inactive); in assay [16], 2.4 (inactive).
